# Only some compounds are listed: those with a hit (about 2.9% of all), similar ones and a draw of the others.
# ADAM17 inh: inhibits human ADAM17. P78536. recombinant ADAM17, EDANS/DABCYL FRET peptide cleavage. inhibition, % at 6.95 µM. actives 0.83% (n = 370,000);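 active = inhibition above the mean of compounds lying between control limits plus 3 SD, set per campaign, cut at about 8.5% in these data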
# PLCb3 inh: PLC-beta3 (human) inhibition, primary screen | Q01970 | Purified PLC-beta3, fluorogenic substrate, fluorescence | inhibition, % at 12.2 µM | actives 0.18% (n = 370,000) | AID 720704; in the data active = inhibition above about 11%
# ADAM10 inh: inhibitors of human ADAM10; O14672; recombinant ADAM10, EDANS/DABCYL FRET peptide cleavage, 3 h; inhibition, % at 7 µM; actives 0.62% (n = 370,000);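 active = inhibition above a per-campaign cutoff equal to the mean of compounds falling between control-based bounds plus 3 SD, cut at about 20% in these data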
# proKLK7 act: proKLK7 (human) activation, primary screen | actives 0.9% (n = 370,000) | AID 652039 | purified proKLK7, EDANS-DABCYL substrate fluorescence; 100% is mature enzyme control, 0% vehicle | P49862 | activation, % at 7 µM;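 active = activation above the mean of all tested compounds plus 3 SD, computed per campaign excluding outliers beyond control limits, cut at about 13% in these data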
# PLCg1 inh: blocks human PLC-gamma1 enzyme activity; purified PLC-gamma1, fluorogenic substrate, fluorescence; inhibition, % at 12.2 µM; actives 0.84% (n = 370,000); AID 720700; in the data active = inhibition above about 9.5%
# proKLK7 act conf: proKLK7 activation, confirmation | purified proKLK7, EDANS-DABCYL substrate fluorescence; scaled: vehicle 0, mature enzyme 100 | activation, % at 7 µM | shares compounds with proKLK7 act | actives 68% (n = 3,200);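 active = activation, as change over the incubation, above the mean of all tested compounds plus 3 SD, cut at about 13% in these data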
# EDANS-DABCYL int: counter-screen for kallikrein-7 activators: EDANS-DABCYL optical interference; activation, % at 7 µM; EDANS-DABCYL substrate fluorescence interference, no enzyme, 4 h; solvent 0%, active enzyme control 100%; actives 80% (n = 3,200); shares compounds with proKLK7 act;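 active = activation above the all-compound mean plus 3 SD, ignoring values outside control-based bounds, cut at about 4.8% in these data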;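 note: value is the 4 h activation minus the activation read at time zero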
# Hits are given with their value; . = inactive; / = no result given.
SMILES,ADAM17 inh,PLCb3 inh,ADAM10 inh,proKLK7 act,PLCg1 inh,proKLK7 act conf,EDANS-DABCYL int
CCCC(C)NC(=O)CN(Cc1ccco1)S(=O)(=O)c1ccccc1 (stereo not drawn),.,.,.,.,.,/,/
COc1ccccc1/C=C/C(=O)OCc1nc2ccccc2c(=O)[nH]1,.,.,.,.,.,/,/
CCn1cc(C(=O)N2CCN(Cc3ccc(C)cc3)CC2)c(=O)c2ccc(C)nc21,.,.,.,.,.,/,/
CC(C)CCN=Cc1c(O)n(-c2ccccc2)c(=O)c2ccccc12,.,.,.,.,.,/,/
CCOc1cc(C2Nc3ccccc3C(=O)N2c2ccccc2OC)ccc1O (stereo not drawn),.,.,.,.,.,/,/
C=CCNc1sc(C(=O)c2cccs2)c(N)c1C#N,.,.,.,87,.,.,.
COc1cc(/C=C/C(=O)N2C(=O)c3cccc(N)c3C2=O)cc(OC)c1OC,.,.,.,21,.,307,297
O=C(CCc1ccccc1)N[C@H]1[C@H](O)CCC[C@@]12C(=O)N(Cc1ccccc1)c1ccc(-c3ccccc3)cc12,.,.,.,.,.,/,/
CC1(C)Cc2c(sc(NC(=O)c3ccc(S(=O)(=O)N4CCCCCC4)cc3)c2C(N)=O)C(C)(C)N1,.,.,.,31,.,33,31
CCN(C(=O)c1cc2c(=O)n3ccccc3nc2n1C)C1CCCCC1,.,.,.,67,.,66,80
COc1ccc(C(O)c2nc(-c3ccc(F)cc3OC)cs2)cc1 (stereo not drawn),.,.,.,.,.,/,/
c1ccc(-c2ccc(-c3ccccn3)s2)nc1,.,.,.,15,.,.,.
CCn1c(COc2ccccc2)nnc1SCC(=O)Nc1ccc(Oc2ccccc2)cc1,.,.,.,.,.,/,/
CCC[N+](C)(C)C(C)C(OC(C)=O)c1ccccc1 (stereo not drawn),.,.,.,.,.,/,/
N#Cc1cc2ccc(N3CCOCC3)cc2cc1C#N,.,.,.,34,.,.,.
COc1ccc2c(c1OC)C(=O)OC2CC(=O)c1ccc(O)cc1 (stereo not drawn),.,.,.,20,.,.,6.3
CN1C(=O)C2(Nc3ccccc3-c3nc4ccccc4n32)c2ccccc21 (stereo not drawn),.,.,.,.,.,/,/
O=C1Cn2c(nc3ccccc32)-c2ccccc2N1,.,.,.,.,.,/,/
CCc1cc(=O)oc2c3c(cc(OCC(=O)NCc4ccccn4)c12)OC(C)(C)CC3,.,.,.,20,.,.,.
Cc1ccc(C(=O)COC(=O)CSc2cccc3cccnc23)c(C)c1,.,.,.,15,.,.,12
CC1=C(C(=O)N2CCCCCC2)CC(CC(=O)NCC2CCCCC2)C(=O)N1CCCN1CCCC1=O (stereo not drawn),.,.,.,.,.,/,/
CCn1c2ccccc2c2cc(C=Nn3c(-c4ccccn4)n[nH]c3=S)ccc21,.,.,.,.,.,/,/
CCOC(=O)C1=C(CSc2nc(C)cc(C)c2C#N)OC(N)=C(C#N)C1c1ccccc1 (stereo not drawn),.,.,.,26.2,.,32.6,30.3
Cc1ccc(C(O)c2ncc(-c3cccc(C(F)(F)F)c3)[nH]2)c(C)c1 (stereo not drawn),.,.,.,.,.,/,/
COc1ccccc1N1C(=O)c2ccccc2NC1c1cc(OC)c(OC)c(OC)c1 (stereo not drawn),.,.,.,23,.,14,15
SMILES,ADAM17 inh,PLCb3 inh,ADAM10 inh,proKLK7 act,PLCg1 inh,proKLK7 act conf,EDANS-DABCYL int
Cc1ccc2nc3c(cc(C#N)c(=O)n3-c3nccs3)c(=O)n2c1,.,.,.,25.2,.,61.3,73.3
CC1CN(C(=O)COC(=O)c2cc3ccccc3cc2O)CC(C)O1 (stereo not drawn),.,.,.,14.5,.,17.2,16.9
N#Cc1c(-c2ccco2)cc(-c2cccnc2)nc1N,.,.,.,20.4,.,42.2,43.4
CCc1cc(=O)oc2c3c(cc(OCC(=O)NCCCCCC(=O)O)c12)OC(C)(C)CC3,.,.,.,30,.,57,64
CCN(CC)C(=O)c1oc(=O)c2ccccc2c1-c1ccc(C)cc1,.,.,.,.,.,/,/
Cc1ccc(Nc2nc(N)nc(CN3CCN(c4ccccc4)CC3)n2)cc1Cl,.,.,.,.,.,/,/
CC(=O)c1cccc(NS(=O)(=O)c2c(C)n[nH]c2C)c1,.,.,.,.,.,/,/
CCN(CCO)Cc1csc2ccc(C(C)(C)C)cc12,.,.,.,.,.,/,/
c1ccc(Nc2nc3ccccc3n3nnnc23)cc1,.,.,.,20,.,.,46

# From PubChem
